Counter-ions that a name gives are not always drawn.
Tested on: HeLa
Test: nuclear count per well, robust Z-score vs DMSO; higher = more cells (less toxicity)
Conditions: 10 µM; 6 h
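Note: Hoechst-stained nuclei counted by automated confocal imaging of four fields per well in 384-well plates, with the robust Z-score based on the per-plate DMSO median and robust SD.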

| SMILES | nuclear count per well |
| --- | --- |
| CCCCC/C=C\C=C\[C@H](CCCCCCCC(=O)O)OO | 0.0656 |
| O[C@H]1[C@H](O)[C@@H](O)CN2CC[C@H](O)[C@H]12 [Castanospermine] | -0.541 |
| N#CC(C#N)=Cc1cc(O)c(O)c([N+](=O)[O-])c1 [Tyrphostin AG1288] | -0.136 |
| CC(=O)c1c(O)c(C)c(O)c(Cc2c(O)c3c(c(C(=O)/C=C/c4ccccc4)c2O)OC(C)(C)C=C3)c1O [Rottlerin] | 0.152 |
| C[C@H](CCC(=O)O)C[C@H](C)C[C@H](C)C(=O)/C=C(\O)[C@H](C)C[C@H](C)C/C=C/[C@@H](C)[C@@H](O)[C@@H](C)[C@@H](O)C[C@@H]1CC[C@@](C)([C@H]2CC[C@@](C)([C@@H](C)O)O2)O1 [Ionomycin] | -2.37 |
| C=C(C)[C@H]1Cc2c(ccc3c2O[C@@H]2COc4cc(OC)c(OC)cc4[C@@H]2C3=O)O1 [Rotenone] | -2.82 |
| COc1ccc(C[C@H]2NC[C@H](O)[C@H]2OC(C)=O)cc1 [Anisomycin] | -7.47 |
| CCOC(=O)CN1C(=O)CC(C[C@@H](O)C2C[C@@H](C)C[C@H](C)C2=O)CC1=O (some centres undefined) [Cycloheximide-N-ethylethanoate] | -0.108 |
| C=CCN1C[C@H](C(=O)N(CCCN(C)C)C(=O)NCC)C[C@@H]2c3cccc4[nH]cc(c34)C[C@H]21 [Cabergoline] | -0.326 |
| CCCCCCCCCCCCCC(=O)O[C@@H]1[C@@H](C)[C@@]2(O)[C@@H](C=C(CO)C[C@]3(O)C(=O)C(C)=C[C@@H]23)[C@@H]2C(C)(C)[C@]12OC(C)=O [Phorbol 12-myristate 13-acetate] | -0.439 |
| CN1[C@@H]2C[C@@H](OC(=O)[C@H](CO)c3ccccc3)C[C@H]1[C@@H]1O[C@@H]12 | 0.546 |
| CN1[C@@H]2CC[C@H]1C[C@@H](OC(=O)C(CO)c1ccccc1)C2 (some centres undefined) [Atropine] | 0.804 |
| COc1cc2c(c3oc(=O)c4c(c13)CCOC4=O)[C@@H]1C=CO[C@@H]1O2 [Aflatoxin G1] | 0.375 |
| O=C(NCCN1CCC2(CC1)C(=O)NCN2c1cccc(F)c1)c1ccc2ccccc2c1 | -1.14 |
| CN1C(=O)CC(=O)N(c2ccccc2)c2cc(Cl)ccc21 [Clobazam] | 1.03 |
| CC(C)n1cc2c3c(cccc31)C1C[C@@H](C(=O)N[C@H]3CCC[C@H]3O)CN(C)[C@@H]1C2 (some centres undefined) | 0.107 |
| CC[C@@]1([C@@H]2O[C@@H]([C@H]3O[C@@](O)(CO)[C@H](C)C[C@@H]3C)C[C@@H]2C)CC[C@H]([C@]2(C)CC[C@]3(C[C@H](O)[C@@H](C)[C@@H]([C@@H](C)[C@@H](OC)[C@H](C)C(=O)O)O3)O2)O1 [Monensin sodium salt] | -0.411 |
| CCCCCCCCCCCCCCCC(=O)OCC(COP(=O)([O-])OCC[N+](C)(C)C)OC(C)=O (centres undefined) | 0.209 |
| COc1cccc2c1cc([N+](=O)[O-])c1c(C(=O)O)cc3c(c12)OCO3 [Aristolochic acid] | 0.192 |
| CCCCC/C=C\CC1OC1CCCCCCCC(=O)O (centres undefined) [Leukotoxin A (9,10-EODE)] | -0.0952 |

| SMILES | nuclear count per well |
| --- | --- |
| c1ccc2c(c1)[I+]c1ccccc1-2 [Diphenyleneiodonium chloride] | -4.3 |
| CCCCCCC(=O)O[C@H]1CC[C@H]2[C@@H]3CCC4=CC(=O)CC[C@]4(C)[C@H]3CC[C@]12C [Testosterone Enanthate] | -0.174 |
| O=c1[nH]c2ccccc2n1C1CCN(CCCC(c2ccc(F)cc2)c2ccc(F)cc2)CC1 [Pimozide] | 0.329 |
| CCN1C[C@]2(COC)[C@H](O)C[C@H](OC)[C@@]34[C@@H]5C[C@@]6(O)[C@H](OC(=O)c7ccccc7)[C@@H]5[C@@](OC(C)=O)([C@@H]([C@H](OC)[C@H]23)[C@@H]14)[C@@H](O)[C@@H]6OC [Aconitine] | 0.244 |
| C=C1C/C(=C/C)C(=O)O[C@@H]2CCN3CC=C(COC(=O)[C@]1(C)O)[C@H]23 [Seneciophylline] | 0.668 |
| CCOC(=O)c1cncn1[C@H](C)c1ccccc1 [Etomidate] | -0.868 |
| C/C1=C/C(=O)O[C@@H]2C[C@@H](CC[C@H](C)/C=C\CC1)O[C@@](O)([C@@H]1CSC(=O)N1)C2 [Latrunculin B] | -3.56 |
| CN(C)C(=O)Oc1ccc[n+](C)c1 [Pyridostigmine Bromide] | 0.45 |
| c1ccc(C2CC2)c(OCC2=NCCN2)c1 [Cirazoline] | 0.26 |
| N#CC(C#N)=Cc1ccc([N+](=O)[O-])c(O)c1 [Tyrphostin AG-126] | -0.177 |
| C#CCN(C)C(C)Cc1ccccc1 (centres undefined) [Deprenyl] | 0.44 |
| CC(NC(C)(C)C)C(=O)c1cccc(Cl)c1 (centres undefined) [Bupropion] | 2.38 |
| CC(=O)C1=C(O)[C@@H]2[C@H]3c4c[nH]c5cccc(c45)C[C@H]3C(C)(C)N2C1=O [Cyclopiazonic acid] | -0.298 |
| CN1C[C@H](CNC(=O)OCc2ccccc2)C[C@@H]2c3cccc4c3c(cn4C)C[C@H]21 [Metergoline] | -0.177 |
| COC(=O)[C@@H](N)CCCNC(=N)N[N+](=O)[O-] | 0.607 |
| CCCCC/C=C\C/C=C\C/C=C\C/C=C\CCCC(=O)NCCO [Anandamide (20:4, n-6)] | 0.624 |
| CN1C[C@H](C(=O)N[C@]2(C)O[C@@]3(O)[C@@H]4CCCN4C(=O)[C@H](Cc4ccccc4)N3C2=O)C[C@@H]2c3cccc4[nH]cc(c34)C[C@H]21 [Dihydroergotamine Mesylate] | 0.685 |
| NCCc1c[nH]c2ccc(O)cc12 [Serotonin] | -0.0578 |
| CCCCC[C@@H](/C=C/C=C\C/C=C\C/C=C\CCCC(=O)O)OO | -0.172 |
